Source: ChEMBL document CHEMBL3433997, “St. Jude Leishmania screening dataset” (2016)

Assays:
Type in all cases: functional
[1] = target: Solute carrier family 2, facilitated glucose transporter member 1 (Homo sapiens) (UniProt P11166); test: ST_JUDE_LEISH: Cytotoxicity at 2uM final concentration against transgenic Leishmania Mexicana promastigotes LmGLUT1 that are glucose transport deficient and complemented with the human glucose transporter GLUT1. Activity is measured by DNA content using SYBR green in vitro
Sequence of Solute carrier family 2, facilitated glucose transporter member 1 (Homo sapiens) (P11166 whole entry): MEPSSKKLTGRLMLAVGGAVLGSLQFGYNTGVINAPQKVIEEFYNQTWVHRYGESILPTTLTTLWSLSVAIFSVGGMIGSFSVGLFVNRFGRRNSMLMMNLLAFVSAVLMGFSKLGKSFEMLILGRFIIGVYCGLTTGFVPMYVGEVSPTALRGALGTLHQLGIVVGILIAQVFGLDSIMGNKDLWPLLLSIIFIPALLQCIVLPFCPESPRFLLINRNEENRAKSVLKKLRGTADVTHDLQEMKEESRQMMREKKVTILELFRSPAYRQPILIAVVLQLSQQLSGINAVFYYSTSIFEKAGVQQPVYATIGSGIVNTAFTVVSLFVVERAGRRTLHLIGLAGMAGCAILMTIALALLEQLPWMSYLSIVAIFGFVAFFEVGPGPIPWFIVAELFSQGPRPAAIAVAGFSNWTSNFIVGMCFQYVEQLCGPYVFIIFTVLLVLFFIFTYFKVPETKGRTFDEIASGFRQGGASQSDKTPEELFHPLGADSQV

[2] = target: Hexose transporter 1 (Plasmodium falciparum) (UniProt O97467); test: ST_JUDE_LEISH: Cytotoxicity at 2uM final concentration against transgenic Leishmania Mexicana promastigotes LmPfHT that are glucose transport deficient and complemented with the Plasmodium falciparum hexose transporter. Activity is measured by DNA content using SYBR green in vitro
[3] = target: Glucose transporter (Leishmania mexicana) (UniProt O61059); test: ST_JUDE_LEISH: Cytotoxicity at 2uM final concentration against transgenic Leishmania Mexicana promastigotes LmGT2 that are glucose transport deficient and complemented with the L. Mexicana glucose transporter 2. Activity is measured by DNA content using SYBR green in vitro

| SMILES | inhibition [1] [%] | inhibition [2] [%] | inhibition [3] [%] |
| --- | --- | --- | --- |
| CCCCCCCCS(=O)(=O)NCCCC1CCN(CCCCCNC(=O)C=Cc2ccc(Cl)c(Cl)c2)CC1 | 2.57 | -0.32 | 2.95 |
| N#CC(c1ccc(F)cc1)c1ccc2c(C(F)(F)F)cc(C(F)(F)F)nc2n1 (stereo not given) | 3.66 | 4.6 | 1.81 |
| CO/C(=C\C=C\c1cc2cc(Cl)c(Cl)cc2[nH]1)C(=O)NCCN1CCCCC1 | 0.85 | 1.14 | 0.35 |
| O=S(=O)(Nc1cc2c(cc1O)CCNCC2)c1ccc(-c2ccc(Cl)cc2)cc1 | 3.27 | -0.71 | 2.34 |
| CCOC(=O)c1ccc(NC(=O)NNC(=O)c2ccc(CCN3CCC(c4nc(COCC(F)(F)F)c(-c5ccc(F)cc5)o4)CC3)cc2)cc1 | 1.09 | 1.22 | 0.84 |
| FC(F)(F)c1ccc2[nH]ccc(=NN=Cc3ccc(Cl)cc3)c2c1 | 3.42 | 3.11 | 2.9 |
| CC1CCC(C[C@@H](C(=O)N[C@H](C(=O)Nc2nccs2)[C@@H](C)O)[C@H](CCC(F)(F)F)N(O)C=O)CC1 (stereo not given in full) | 0.36 | -2.34 | 0.78 |
| O=C(NCC(CCCN1CCC(c2c[nH]c3ccccc23)CC1)c1ccccc1)Nc1ccc(Cl)c(Cl)c1 (stereo not given) | 4.09 | 2.82 | 2.69 |
| O=C(N1CCN(c2ccc(C(F)(F)F)cc2[N+](=O)[O-])CC1)C(Cl)(Cl)Cl | 3.26 | 3.64 | 1.86 |
| O=C(N[C@H]1CCN(Cc2ccc(OC3CCN(Cc4ccccc4)CC3)cc2)C1)c1ccc(Cl)c(Cl)c1 | -0.36 | -1.3 | -1.06 |
| CCNc1cc(C(=O)N[C@@H](Cc2ccccc2)[C@H](O)CNCCC(C)(C)C)c(F)c(N2CCCCS2(=O)=O)c1 | 6.09 | -0.44 | 0.33 |
| CN(CCCCCN1CCC(NC(=O)Nc2ccc(C(F)(F)F)cc2)C1)C(=O)/C=C/c1ccc(Cl)c(Cl)c1 (stereo not given) | 3.11 | 2.11 | 2.97 |
| N#Cc1cccc(NC(=O)NC2CCN(CCCCCNC(=O)/C=C/c3ccc(Cl)c(Cl)c3)CC2)c1 | 4.68 | 5.86 | 8.54 |
| Cc1cc(CNCCCCCCNCc2cccc([N+](=O)[O-])c2)ccc1O | 10.5 | 9.56 | 9.64 |
| O=C(CCc1c[nH]cn1)Nc1cccc(-c2ccc(-c3nc4ccccc4[nH]3)s2)c1 | 2.18 | 4.04 | 1.88 |
| Nc1nccc(-c2ccc3c(-c4cccc(F)c4)cnc(N)c3c2)n1 | -0.44 | 3.51 | -0.84 |
| CCCNC(=O)c1ccc(N2CCC(c3ccccc3C)CC2)nc1 | 0.89 | 0.25 | 0.97 |
| Cc1ccccc1C1CCN(C2CCC(NC(=O)/C=C/c3ccc(C#N)cc3)CC2)CC1 (stereo not given) | 3.43 | 4.49 | 5.03 |
| Cc1cc(OCCCN2CCCCC2)ccc1NC(=O)COc1ccc(Cl)cc1C(=O)c1cc(C#N)cc(C(F)(F)F)c1 | 4.63 | 3.53 | 0.43 |
| CCc1c(C(=O)NC2CCC(N3CCC(c4ccccc4C)CC3)CC2)[nH]c2ccc(Br)cc12 (stereo not given) | 5.69 | 5.55 | 3.97 |
| COc1ccc(-c2cnc(N)c(-c3nc4cc(Br)ccc4[nH]3)c2)cc1 | 9.38 | 11.3 | 6.12 |
| Cc1cc(=NN=Cc2ccccc2Cl)c2ccc(F)cc2[nH]1 | 6.47 | 6.14 | 3.93 |
| CC(C)(C)OC(=O)NCC(=O)N(Cc1ccccc1)Cc1ccccc1 | 4.96 | 4.38 | 3.73 |
| CC1(C)N=C(N)N=C(N)N1c1cccc(C(F)(F)F)c1 | -1.8 | -0.92 | -3.44 |
| O=C(Oc1ccc(C2CNCCc3c2cc(OC(=O)c2ccc(O)cc2)c(OC(=O)c2ccc(O)cc2)c3Cl)cc1)c1ccc(O)cc1 (stereo not given) | 4.39 | 5.32 | 4.76 |

| SMILES | inhibition [1] [%] | inhibition [2] [%] | inhibition [3] [%] |
| --- | --- | --- | --- |
| CC1(C)C(=O)Nc2ccccc2N1C(=O)CN1CCN(c2ccccc2O)CC1 | 0.51 | -0.55 | -3.82 |
| COc1cc2nc(N(C)Cc3cc4c(Cl)cccc4s3)nc(N)c2cc1OC | -0.54 | -1.7 | -3.11 |
| CC(C)c1sc(N2CCN(C)CC2)nc1C(=O)NCCc1ccc(Cl)c(Cl)c1 | 2.62 | 2.93 | 2.34 |
| COc1ccc2nccc([C@@H](O)CN3CCC(NCc4ccc5nsnc5c4)CC3)c2c1 | 0.12 | -1.13 | -0.38 |
| O=C(NCc1ccc(F)cc1)Nc1cccc(-c2ccc(-c3nc4cc(F)ccc4[nH]3)cc2)c1 | 6.43 | 7.78 | 7.37 |
| Fc1cccc(COc2ccc(Nc3ncnc4sc(C#C[C@H]5CC[C@H](CN6CCOCC6)N5)cc34)cc2Cl)c1 | 0.36 | -0.26 | -0.26 |
| CCOC(=O)N1CCN(CCCCCNc2cc(C)nc(NC(=N)Nc3ccc(Cl)cc3)n2)CC1 | 6.99 | 8.05 | 6.08 |
| COc1ccc(C2C(C(=O)Nc3cc(Cl)c(OC)cc3OC)c3ccccc3C(=O)N2C)cc1 (stereo not given) | 0.28 | 1.49 | -1.07 |
| CCCc1ccc(NC(=O)c2cccc(CN3CCCN(Cc4cccc(C#N)c4)CC3)c2)cc1 | 3.6 | -0.3 | 1.95 |
| CCOC(=O)c1ccc(NC(=O)Nc2cccc(-c3ccc(-c4nc5cc(F)ccc5[nH]4)cc3)c2)cc1 | 2.21 | 2.88 | 0.33 |
| Cc1cccc2nc(-c3ccc(-c4cccc(CN5CCC(C(N)=O)CC5)c4)cc3)[nH]c12 | 0.21 | -0.52 | -1.72 |
| CC(C)(CNC(=O)[C@@H]1CCCN(CCOc2ccc(F)c(F)c2)C1)c1nc(-c2ccc(Cl)c(O)c2)c(-c2ccncc2)[nH]1 | 0.3 | -0.12 | 1.28 |
| O=C(NC1CCN(CCN2CCC(c3ccccc3C(F)(F)F)CC2)CC1)c1ccc(-c2ccc(Cl)cc2)cc1 | 9.46 | 0.61 | 1.57 |
| Cc1nc(-c2ccc(-c3ccc(NC(=O)Nc4ccc(I)c(OCCN(C)C)c4)cc3)c(C)c2)no1 | 7 | 5.44 | 3.02 |
| COc1ccc(CNC(=O)c2cnc3c(O)cccc3c2Nc2cccc(NC(=O)c3ccc(Cl)c([N+](=O)[O-])c3)c2)cc1 | 0.79 | 6.77 | 4.02 |
| CCc1ccc(CN2CCC(CNC(=O)c3cc(-c4cccc(F)c4)cs3)C2)cc1 (stereo not given) | -0.39 | 1.94 | 1.42 |
| C=CCN1Cc2c(O)cccc2C(c2ccc(O)c(O)c2)C1 (stereo not given) | 6.49 | 5.18 | 4.91 |
| FC(F)(F)COc1ccc(CNCCCCCCNCc2ccc(OCC(F)(F)F)c3ccccc23)c2ccccc12 | 113 | 107 | 108 |
| CCN(CC)CCON=Cc1cc(C)c2[nH]c3ccc(OCc4ccccc4)cc3c2c1C | -1.13 | 0.92 | -2.27 |
| Cc1ccc(O)c(-c2cc(C(=O)Nc3ccc(S(=O)(=O)N4CCCCC4)cc3)[nH]n2)c1 | 3.32 | 1.22 | 1.19 |
| C=CC[C@H](C[C@H](O)[C@H](Cc1ccccc1)NC(=O)c1nn(-c2ccccc2)nc1C)C(=O)NC1CCCCC1 | 2.06 | 2.34 | 2.36 |
| Fc1ccc2[nH]c(-c3ccc(-c4ccc(CNCCN5CCNCC5)cc4)cc3)nc2c1 | -0.25 | 1.53 | 0.99 |
| Cn1c(NC(=O)C2CCC(CNC(=O)c3ccc(O)c(-c4ccc(Cl)c(Cl)c4)c3)CC2)nc2ccccc21 (stereo not given) | 0.88 | 0.39 | 0.36 |
| CC(C)(C)c1nn(-c2ccccc2)c2[nH]c(=O)c(CNCc3ccccc3)cc12 | 2.76 | 2.02 | 3.75 |
| CCCC1N=C(N)N=C(N)N1c1ccc(CC)cc1 (stereo not given) | 1.98 | 0.44 | 1.72 |
